# Like-named read-outs stand apart in the source and are kept apart here.
# Experiments:
# CDKL5 = tested on: CDKL5; parameters: species or system human, MV4-11 + K-562 + COLO205 + SK-N-BE2 + OVCAR-8; details: read-out: apparent Kd, n = 1
# MTHFD1 = tested on: MTHFD1; parameters: species or system human, MV4-11 + K-562 + COLO205 + SK-N-BE2 + OVCAR-8; details: read-out: apparent Kd; compound concentrations:100 nM and 1000 nM (sheet 'Samples'); n = 1
# PLK1 = tested on: PLK1; parameters: species or system human, MV4-11 + K-562 + COLO205 + SK-N-BE2 + OVCAR-8; details: read-out: apparent Kd; compound concentrations: 100 nM and 1000 nM (sheet 'Samples'), CATDS: 0.37737970121019898; n = 1
# CLK1 = tested on: CLK1; parameters: species or system human, MV4-11 + K-562 + COLO205 + SK-N-BE2 + OVCAR-8; details: read-out: apparent Kd; compound concentrations: 100 nM and 1000 nM (sheet 'Samples'), CATDS: 0.119262646968794; n = 1
# CLK4 = tested on: CLK4; parameters: species or system human, MV4-11 + K-562 + COLO205 + SK-N-BE2 + OVCAR-8; details: read-out: apparent Kd; compound concentrations: 100 nM and 1000 nM (sheet 'Samples'), CATDS: 0.13099506977266501; n = 1
# ERN2 = tested on: ERN2; parameters: species or system human, MV4-11 + K-562 + COLO205 + SK-N-BE2 + OVCAR-8; details: read-out: apparent Kd; compound concentrations: 100 nM and 1000 nM (sheet 'Samples'), CATDS: 0.122228474485695; n = 1
# GSK3A = tested on: GSK3A; parameters: species or system human, MV4-11 + K-562 + COLO205 + SK-N-BE2 + OVCAR-8; details: read-out: apparent Kd; compound concentrations: 100 nM and 1000 nM (sheet 'Samples'), CATDS: 0.15449009445540701; n = 1
# GSK3B = tested on: GSK3B; parameters: species or system human, MV4-11 + K-562 + COLO205 + SK-N-BE2 + OVCAR-8; details: read-out: apparent Kd; compound concentrations: 100 nM and 1000 nM (sheet 'Samples'), CATDS: 0.15136404639572901; n = 1
# PAK4 = tested on: PAK4; parameters: species or system human, MV4-11 + K-562 + COLO205 + SK-N-BE2 + OVCAR-8; details: read-out: apparent Kd; compound concentrations: 100 nM and 1000 nM (sheet 'Samples'), CATDS: 0.121686694160256; n = 1
# Q6ZSR9 = Q6ZSR9 (human, UniProt Q6ZSR9); parameters: species or system MV4-11 + K-562 + COLO205 + SK-N-BE2 + OVCAR-8; details: read-out: apparent Kd; compound concentrations: 100 nM and 1000 nM (sheet 'Samples'), CATDS: 0.110463614954163; n = 1
# Q6ZSR9, sequence (Q6ZSR9 whole entry, looked up): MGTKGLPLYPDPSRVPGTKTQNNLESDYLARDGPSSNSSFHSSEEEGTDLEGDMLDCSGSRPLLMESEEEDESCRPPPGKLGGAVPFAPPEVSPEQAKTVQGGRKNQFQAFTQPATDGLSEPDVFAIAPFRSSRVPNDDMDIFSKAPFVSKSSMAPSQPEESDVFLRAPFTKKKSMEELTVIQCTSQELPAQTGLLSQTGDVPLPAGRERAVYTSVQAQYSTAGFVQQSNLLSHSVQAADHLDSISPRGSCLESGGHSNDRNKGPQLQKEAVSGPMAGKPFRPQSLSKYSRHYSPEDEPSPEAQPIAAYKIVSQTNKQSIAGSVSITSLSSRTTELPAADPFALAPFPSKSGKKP
# CIT = tested on: CIT; parameters: species or system human, MV4-11 + K-562 + COLO205 + SK-N-BE2 + OVCAR-8; details: read-out: apparent Kd; compound concentrations: 100 nM and 1000 nM (sheet 'Samples'), CATDS: 7.5521196037373797E-2; n = 1
# CSNK1A1 = tested on: CSNK1A1; parameters: species or system human, MV4-11 + K-562 + COLO205 + SK-N-BE2 + OVCAR-8; details: read-out: apparent Kd; compound concentrations: 100 nM and 1000 nM (sheet 'Samples'), CATDS: 4.0949734681157798E-2; n = 1
# CSNK1D = tested on: CSNK1D; parameters: species or system human, MV4-11 + K-562 + COLO205 + SK-N-BE2 + OVCAR-8; details: read-out: apparent Kd; compound concentrations: 100 nM and 1000 nM (sheet 'Samples'), CATDS: 7.5353596099526104E-2; n = 1
# CSNK1E = tested on: CSNK1E; parameters: species or system human, MV4-11 + K-562 + COLO205 + SK-N-BE2 + OVCAR-8; details: read-out: apparent Kd; compound concentrations: 100 nM and 1000 nM (sheet 'Samples'), CATDS: 5.67501120580748E-2; n = 1
# DDR1 = tested on: DDR1; parameters: species or system human, MV4-11 + K-562 + COLO205 + SK-N-BE2 + OVCAR-8; details: read-out: apparent Kd; compound concentrations: 100 nM and 1000 nM (sheet 'Samples'), CATDS: 5.04347105241187E-2; n = 1
# DDR2 = tested on: DDR2; parameters: species or system human, MV4-11 + K-562 + COLO205 + SK-N-BE2 + OVCAR-8; details: read-out: apparent Kd; compound concentrations: 100 nM and 1000 nM (sheet 'Samples'), CATDS: 3.97356163806874E-2; n = 1
# ERCC2 = tested on: ERCC2; parameters: species or system human, MV4-11 + K-562 + COLO205 + SK-N-BE2 + OVCAR-8; details: read-out: apparent Kd; compound concentrations: 100 nM and 1000 nM (sheet 'Samples'), CATDS: 0.16888440143106601; n = 1
# MAPK10 = tested on: MAPK10; parameters: species or system human, MV4-11 + K-562 + COLO205 + SK-N-BE2 + OVCAR-8; details: read-out: apparent Kd; compound concentrations: 100 nM and 1000 nM (sheet 'Samples'), CATDS: 4.34774071226985E-2; n = 1
# MAPK14 = tested on: MAPK14; parameters: species or system human, MV4-11 + K-562 + COLO205 + SK-N-BE2 + OVCAR-8; details: read-out: apparent Kd; compound concentrations: 100 nM and 1000 nM (sheet 'Samples'), CATDS: 0.113663446643848; n = 1
# MAPK9 = tested on: MAPK9; parameters: species or system human, MV4-11 + K-562 + COLO205 + SK-N-BE2 + OVCAR-8; details: read-out: apparent Kd; compound concentrations: 100 nM and 1000 nM (sheet 'Samples'), CATDS: 4.6959741652320801E-2; n = 1
# MAPKAPK2 = tested on: MAPKAPK2; parameters: species or system human, MV4-11 + K-562 + COLO205 + SK-N-BE2 + OVCAR-8; details: read-out: apparent Kd; compound concentrations: 100 nM and 1000 nM (sheet 'Samples'), CATDS: 8.6501611072326803E-2; n = 1
# NLK = tested on: NLK; parameters: species or system human, MV4-11 + K-562 + COLO205 + SK-N-BE2 + OVCAR-8; details: read-out: apparent Kd; compound concentrations: 100 nM and 1000 nM (sheet 'Samples'), CATDS: 4.75025353654299E-2; n = 1
# RIPK2 = tested on: RIPK2; parameters: species or system human, MV4-11 + K-562 + COLO205 + SK-N-BE2 + OVCAR-8; details: read-out: apparent Kd; compound concentrations: 100 nM and 1000 nM (sheet 'Samples'), CATDS: 0.10770613005205; n = 1
# TNK1 = tested on: TNK1; parameters: species or system human, MV4-11 + K-562 + COLO205 + SK-N-BE2 + OVCAR-8; details: read-out: apparent Kd; compound concentrations: 100 nM and 1000 nM (sheet 'Samples'), CATDS: 0.18410889385923901; n = 1
# TNK2 = tested on: TNK2; parameters: species or system human, MV4-11 + K-562 + COLO205 + SK-N-BE2 + OVCAR-8; details: read-out: apparent Kd; compound concentrations: 100 nM and 1000 nM (sheet 'Samples'), CATDS: 0.19568733735508301; n = 1
structure (smiles),measurement,setting,value
COc1cc2ncn(-c3cc(OCc4ccccc4C(F)(F)F)c(C(N)=O)s3)c2cc1OC [GW843682X],potency estimated from few doses,CDKL5; compound concentrations:100 nM and 1000 nM (sheet 'Samples'),2330 nM
same,potency estimated from few doses,MTHFD1,1710 nM
same,potency estimated from few doses,PLK1,1400 nM
Cn1cc(C2=C(c3cn(C)c4c([N+](=O)[O-])cccc34)C(=O)NC2=O)c2ccccc21 [RO0317452-000],potency estimated from few doses,"CDKL5; compound concentrations: 100 nM and 1000 nM (sheet 'Samples'), CATDS: 0.10582240505262699",2010 nM
same,potency estimated from few doses,CLK1,1520 nM
same,potency estimated from few doses,CLK4,1260 nM
same,potency estimated from few doses,ERN2,1450 nM
same,potency estimated from few doses,GSK3A,933 nM
same,potency estimated from few doses,GSK3B,967 nM
same,potency estimated from few doses,PAK4,1460 nM
same,potency estimated from few doses,Q6ZSR9,1810 nM
Nc1nccc(-c2c(-c3ccc(F)cc3)ncn2C2CCN(Cc3ccccc3)CC2)n1 [SB-219980],potency estimated from few doses,CIT,142 nM
same,potency estimated from few doses,CSNK1A1,1790 nM
same,potency estimated from few doses,CSNK1D,143 nM
same,potency estimated from few doses,CSNK1E,362 nM
same,potency estimated from few doses,DDR1,584 nM
same,potency estimated from few doses,DDR2,2230 nM
same,potency estimated from few doses,ERCC2,26.1 nM
same,potency estimated from few doses,MAPK10,1230 nM
same,potency estimated from few doses,MAPK14,53.6 nM
same,potency estimated from few doses,MAPK9,814 nM
same,potency estimated from few doses,MAPKAPK2,99.3 nM
same,potency estimated from few doses,NLK,770 nM
same,potency estimated from few doses,RIPK2,60 nM
same,potency estimated from few doses,TNK1,22.7 nM
same,potency estimated from few doses,TNK2,20.7 nM
